# What was measured:
# [1] = target: T1, Serine/threonine-protein kinase TAO3 (Homo sapiens) (UniProt Q9H2K8); conditions: at 10 µM
# T1 sequence (whole entry): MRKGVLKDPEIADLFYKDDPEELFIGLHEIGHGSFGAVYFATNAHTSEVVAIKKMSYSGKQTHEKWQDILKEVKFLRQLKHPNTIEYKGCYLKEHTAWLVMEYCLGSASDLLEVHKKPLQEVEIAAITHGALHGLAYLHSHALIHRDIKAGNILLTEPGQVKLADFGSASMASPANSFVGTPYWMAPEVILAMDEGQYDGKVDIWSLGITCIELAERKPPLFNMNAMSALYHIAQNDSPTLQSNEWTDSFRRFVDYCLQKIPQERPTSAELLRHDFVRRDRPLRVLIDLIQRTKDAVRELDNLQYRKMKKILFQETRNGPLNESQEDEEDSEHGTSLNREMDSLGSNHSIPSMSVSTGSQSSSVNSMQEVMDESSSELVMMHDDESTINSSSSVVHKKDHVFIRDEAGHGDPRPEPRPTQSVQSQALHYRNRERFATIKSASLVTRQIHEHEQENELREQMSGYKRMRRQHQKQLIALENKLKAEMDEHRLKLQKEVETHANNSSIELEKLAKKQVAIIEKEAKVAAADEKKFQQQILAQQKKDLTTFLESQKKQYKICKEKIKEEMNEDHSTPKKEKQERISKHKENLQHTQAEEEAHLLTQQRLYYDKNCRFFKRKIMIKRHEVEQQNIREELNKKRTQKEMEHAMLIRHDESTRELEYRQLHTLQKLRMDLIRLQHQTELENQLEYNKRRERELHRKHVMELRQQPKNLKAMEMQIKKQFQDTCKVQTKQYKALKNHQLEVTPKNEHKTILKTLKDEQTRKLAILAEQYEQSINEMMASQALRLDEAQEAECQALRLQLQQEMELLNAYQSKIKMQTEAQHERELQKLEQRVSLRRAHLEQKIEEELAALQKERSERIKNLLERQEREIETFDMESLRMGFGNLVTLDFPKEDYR
# [2] = target: T2, Serine/threonine-protein kinase TBK1 (Homo sapiens) (UniProt Q9UHD2); conditions: at 1 µM
# T2 sequence (whole entry): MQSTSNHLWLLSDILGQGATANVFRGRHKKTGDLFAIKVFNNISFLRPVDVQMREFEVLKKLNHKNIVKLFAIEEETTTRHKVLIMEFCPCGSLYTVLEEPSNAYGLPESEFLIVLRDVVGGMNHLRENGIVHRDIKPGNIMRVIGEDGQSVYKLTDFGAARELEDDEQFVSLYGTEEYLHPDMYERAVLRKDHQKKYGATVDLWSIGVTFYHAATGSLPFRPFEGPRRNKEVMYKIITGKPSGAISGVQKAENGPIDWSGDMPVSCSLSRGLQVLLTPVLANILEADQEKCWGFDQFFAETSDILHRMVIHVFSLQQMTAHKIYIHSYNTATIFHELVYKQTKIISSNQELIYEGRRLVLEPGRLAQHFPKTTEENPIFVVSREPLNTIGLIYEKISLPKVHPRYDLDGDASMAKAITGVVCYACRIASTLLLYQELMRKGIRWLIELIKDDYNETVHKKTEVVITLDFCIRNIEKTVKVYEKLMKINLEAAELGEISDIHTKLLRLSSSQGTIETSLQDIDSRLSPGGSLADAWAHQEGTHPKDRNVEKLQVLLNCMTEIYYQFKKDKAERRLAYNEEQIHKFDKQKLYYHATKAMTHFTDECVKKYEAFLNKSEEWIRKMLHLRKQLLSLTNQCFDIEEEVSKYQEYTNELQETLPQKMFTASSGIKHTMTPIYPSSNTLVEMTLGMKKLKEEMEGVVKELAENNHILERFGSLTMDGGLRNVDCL
# [3] = target: T2, Serine/threonine-protein kinase TBK1 (Homo sapiens); conditions: at 10 µM
# [4] = target: T3, TGF-beta receptor type-1 (Homo sapiens) (UniProt P36897); conditions: at 1 µM
# T3 sequence (whole entry): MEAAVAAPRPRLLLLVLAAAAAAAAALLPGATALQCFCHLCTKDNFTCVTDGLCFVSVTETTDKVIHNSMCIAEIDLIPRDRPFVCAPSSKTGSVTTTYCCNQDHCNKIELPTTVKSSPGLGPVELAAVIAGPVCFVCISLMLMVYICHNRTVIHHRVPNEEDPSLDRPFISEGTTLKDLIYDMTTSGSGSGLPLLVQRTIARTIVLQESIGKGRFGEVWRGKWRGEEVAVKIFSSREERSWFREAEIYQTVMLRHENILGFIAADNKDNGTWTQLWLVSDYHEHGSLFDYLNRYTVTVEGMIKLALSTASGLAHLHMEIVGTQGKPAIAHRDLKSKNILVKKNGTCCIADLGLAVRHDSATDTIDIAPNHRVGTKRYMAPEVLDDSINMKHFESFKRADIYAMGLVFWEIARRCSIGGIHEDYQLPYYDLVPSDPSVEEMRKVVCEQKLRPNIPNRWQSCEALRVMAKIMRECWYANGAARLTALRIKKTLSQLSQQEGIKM
# [5] = target: T3, TGF-beta receptor type-1 (Homo sapiens); conditions: at 10 µM
# [6] = target: T4, Inhibitor of nuclear factor kappa-B kinase subunit alpha (Homo sapiens) (UniProt O15111); conditions: at 10 µM
# T4 sequence (whole entry): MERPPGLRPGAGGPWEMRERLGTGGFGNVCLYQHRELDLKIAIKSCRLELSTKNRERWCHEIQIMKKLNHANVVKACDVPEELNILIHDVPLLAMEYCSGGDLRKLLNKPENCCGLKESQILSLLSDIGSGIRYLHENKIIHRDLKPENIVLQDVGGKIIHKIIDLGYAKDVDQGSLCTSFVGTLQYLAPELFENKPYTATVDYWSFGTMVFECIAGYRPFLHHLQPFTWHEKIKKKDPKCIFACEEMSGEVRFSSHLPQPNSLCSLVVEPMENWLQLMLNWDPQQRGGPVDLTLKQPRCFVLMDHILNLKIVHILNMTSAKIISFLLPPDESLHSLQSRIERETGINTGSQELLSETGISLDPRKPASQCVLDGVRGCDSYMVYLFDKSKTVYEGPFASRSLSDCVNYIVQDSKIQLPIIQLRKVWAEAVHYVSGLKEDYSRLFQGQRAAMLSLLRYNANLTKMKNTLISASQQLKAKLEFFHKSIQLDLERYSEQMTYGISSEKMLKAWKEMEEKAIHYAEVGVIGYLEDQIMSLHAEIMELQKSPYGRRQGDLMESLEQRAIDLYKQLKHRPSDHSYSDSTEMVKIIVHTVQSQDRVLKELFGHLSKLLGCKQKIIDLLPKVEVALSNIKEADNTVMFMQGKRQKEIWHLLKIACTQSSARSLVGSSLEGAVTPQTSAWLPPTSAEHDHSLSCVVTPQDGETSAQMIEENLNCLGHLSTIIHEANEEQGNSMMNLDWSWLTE
# [7] = target: T5, Inhibitor of nuclear factor kappa-B kinase subunit beta (Homo sapiens) (UniProt O14920); conditions: at 1 µM
# T5 sequence (whole entry): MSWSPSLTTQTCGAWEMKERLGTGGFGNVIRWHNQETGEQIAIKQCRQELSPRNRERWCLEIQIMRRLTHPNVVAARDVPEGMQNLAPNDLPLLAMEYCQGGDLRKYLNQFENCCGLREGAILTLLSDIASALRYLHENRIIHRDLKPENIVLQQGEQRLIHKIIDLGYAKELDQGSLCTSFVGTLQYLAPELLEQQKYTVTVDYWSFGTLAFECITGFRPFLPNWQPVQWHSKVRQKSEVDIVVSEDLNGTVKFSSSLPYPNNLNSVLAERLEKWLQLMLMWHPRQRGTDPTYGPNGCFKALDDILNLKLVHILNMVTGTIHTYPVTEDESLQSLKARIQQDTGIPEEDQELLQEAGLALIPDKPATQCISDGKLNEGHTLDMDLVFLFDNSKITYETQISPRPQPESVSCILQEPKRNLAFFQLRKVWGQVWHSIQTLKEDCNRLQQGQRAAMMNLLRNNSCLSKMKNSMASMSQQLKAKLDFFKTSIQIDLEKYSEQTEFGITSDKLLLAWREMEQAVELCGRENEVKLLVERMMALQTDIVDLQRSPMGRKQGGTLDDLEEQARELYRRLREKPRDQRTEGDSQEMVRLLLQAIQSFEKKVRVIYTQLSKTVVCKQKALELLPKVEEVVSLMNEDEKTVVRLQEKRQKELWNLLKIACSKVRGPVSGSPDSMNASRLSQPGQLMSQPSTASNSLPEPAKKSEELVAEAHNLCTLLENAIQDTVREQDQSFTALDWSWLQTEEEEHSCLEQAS
# [8] = target: T5, Inhibitor of nuclear factor kappa-B kinase subunit beta (Homo sapiens); conditions: at 10 µM
# [9] = target: Insulin receptor (Homo sapiens) (UniProt P06213); conditions: at 1 µM
# Chain of Insulin receptor (Homo sapiens) (P06213 28-758 limits assumed): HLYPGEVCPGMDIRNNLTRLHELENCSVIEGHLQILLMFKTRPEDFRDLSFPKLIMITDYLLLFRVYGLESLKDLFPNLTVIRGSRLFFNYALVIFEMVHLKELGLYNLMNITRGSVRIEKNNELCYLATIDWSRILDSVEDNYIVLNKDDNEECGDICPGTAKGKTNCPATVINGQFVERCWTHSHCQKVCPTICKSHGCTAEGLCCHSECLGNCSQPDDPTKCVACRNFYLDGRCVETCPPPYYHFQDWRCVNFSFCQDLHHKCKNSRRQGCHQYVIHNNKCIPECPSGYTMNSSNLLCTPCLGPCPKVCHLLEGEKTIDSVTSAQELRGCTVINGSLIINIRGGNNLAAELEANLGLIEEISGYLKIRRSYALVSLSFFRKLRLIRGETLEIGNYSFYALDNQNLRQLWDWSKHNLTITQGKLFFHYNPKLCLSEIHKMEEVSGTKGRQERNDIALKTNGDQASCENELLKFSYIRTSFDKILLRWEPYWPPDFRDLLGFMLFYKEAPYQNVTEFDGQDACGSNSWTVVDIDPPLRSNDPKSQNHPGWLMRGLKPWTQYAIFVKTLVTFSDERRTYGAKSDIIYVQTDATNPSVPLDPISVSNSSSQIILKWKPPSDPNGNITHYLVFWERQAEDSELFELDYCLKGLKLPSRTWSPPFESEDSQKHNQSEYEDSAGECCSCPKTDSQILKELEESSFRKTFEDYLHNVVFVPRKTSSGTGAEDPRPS
# Chain of Insulin receptor (Homo sapiens) (P06213 763-1382 limits assumed): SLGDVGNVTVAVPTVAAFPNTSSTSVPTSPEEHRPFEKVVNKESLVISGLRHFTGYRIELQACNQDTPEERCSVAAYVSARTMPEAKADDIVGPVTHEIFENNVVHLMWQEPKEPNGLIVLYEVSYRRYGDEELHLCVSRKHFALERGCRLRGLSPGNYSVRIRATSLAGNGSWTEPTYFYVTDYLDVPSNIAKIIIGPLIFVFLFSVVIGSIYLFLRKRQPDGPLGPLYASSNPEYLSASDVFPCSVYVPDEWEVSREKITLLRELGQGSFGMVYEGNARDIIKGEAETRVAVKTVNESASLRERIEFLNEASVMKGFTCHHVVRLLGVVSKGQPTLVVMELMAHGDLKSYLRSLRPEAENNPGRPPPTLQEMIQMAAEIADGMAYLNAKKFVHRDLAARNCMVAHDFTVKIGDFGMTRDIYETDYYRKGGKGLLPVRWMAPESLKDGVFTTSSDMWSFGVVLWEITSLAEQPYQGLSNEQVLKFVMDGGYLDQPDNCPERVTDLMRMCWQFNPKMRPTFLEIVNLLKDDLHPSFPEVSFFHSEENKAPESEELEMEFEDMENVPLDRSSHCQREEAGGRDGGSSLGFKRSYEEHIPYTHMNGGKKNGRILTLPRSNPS
smiles,measurement,setting,value
O=C1Nc2ccc(Cl)cc2/C1=C/c1cc(Cl)c(O)c(Cl)c1,residual activity,[1],52%
same,residual activity,[2],59%
same,residual activity,[3],38%
same,residual activity,[4],79%
same,residual activity,[5],42%
same,residual activity,[6],88%
same,residual activity,[7],100%
same,residual activity,[8],67%
same,residual activity,[9],96%

# Source: ChEMBL document CHEMBL2218924, “A broad activity screen in support of a chemogenomic map for kinase signalling research and drug discovery” (Biochem J, 2013)
